Sampled rows, rich in hits. Any-hit rate of the full collection: about 9.3%.
ELG1 DNA repair: qHTS screen for small molecules that inhibit ELG1-dependent DNA repair in human embryonic kidney (HEK293T) cells expressing luciferase-tagged ELG1; HEK293T ELG1-luciferase reporter, luminescence, 16 h; DNA damage induced by 5-fluorouridine; Potency, µM (doses to about 46.1 µM), usual class: inhibitors; 330,000 compounds, 2.3% hits; note: nearly all actives have a fitted effect of over 55% in size
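HEK293T cells expressing luciferase-tagged ELG1 (2,000/well) received 5-Fluorouridine plus compound or DMSO for 16 hr at 37 °C. Luciferase was read by ONE-Glo luminescence after 30 min at room temperature.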
Rab9 promoter act: qHTS Assay for Rab9 Promoter Activators. Potency, µM (series often up to 9.22 µM), actives largely listed as activators. Huh7 Rab9 promoter-luciferase reporter, luminescence, 24 h. 320,000 compounds, 2.8% hits; note: nearly all actives have a fitted effect of over 60% in size
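Measured in stably transfected Huh7 cells bearing a Rab9 promoter–luciferase construct: 24 h compound treatment at 37 °C, followed by luminescence detection.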
NPC1 promoter act: qHTS Assay for NPC1 Promoter Activators; Huh7 NPC1 promoter luciferase reporter, 24 h; Potency, µM (top dose mostly 9.22 µM), most hits filed as activators; 320,000 compounds, 2.4% hits; AID 485313, 2010; note: nearly all actives have a fitted effect of over 60% in size
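Compounds in DMSO were transferred onto Huh7 NPC1-luciferase reporter cells pre-incubated 2 h; after 24 h at 37 °C, Amplite reagent was dispensed and luminescence recorded 10 min later.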
SMN2 splice up: qHTS Assay for Enhancers of SMN2 Splice Variant Expression | Potency, µM (doses to about 46.1 µM), hits mostly activators | HEK293 SMN2-luciferase splicing reporter, luminescence, 30-36 h | 210,000 compounds, 2.8% hits | AID 1458, 2008; note: nearly all actives have a fitted effect of over 55% in size
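HEK293 cells carry an SMN2 minigene-luciferase reporter in which exon 7 inclusion puts luciferase in frame. Cells were seeded at 2000 cells/well, attached for 10-12 hours, then exposed to compounds for 30-36 hours at 37C before ONE-Glo luminescence.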
FLuc counter: qHTS profiling assay for firefly luciferase inhibitor/activator using purifed enzyme and Km concentrations of substrates (counterscreen for miR-21 project); Luciferin 4-monooxygenase (Photinus pyralis), P08659; purified FLuc, Km substrates, luminescence inhibition; Potency, µM (series often up to 57.5 µM), most hits filed as inhibitors; 360,000 compounds, 6.9% hits; note: nearly all actives have a fitted effect of over 55% in size
Target sequence (P08659 whole entry, looked up): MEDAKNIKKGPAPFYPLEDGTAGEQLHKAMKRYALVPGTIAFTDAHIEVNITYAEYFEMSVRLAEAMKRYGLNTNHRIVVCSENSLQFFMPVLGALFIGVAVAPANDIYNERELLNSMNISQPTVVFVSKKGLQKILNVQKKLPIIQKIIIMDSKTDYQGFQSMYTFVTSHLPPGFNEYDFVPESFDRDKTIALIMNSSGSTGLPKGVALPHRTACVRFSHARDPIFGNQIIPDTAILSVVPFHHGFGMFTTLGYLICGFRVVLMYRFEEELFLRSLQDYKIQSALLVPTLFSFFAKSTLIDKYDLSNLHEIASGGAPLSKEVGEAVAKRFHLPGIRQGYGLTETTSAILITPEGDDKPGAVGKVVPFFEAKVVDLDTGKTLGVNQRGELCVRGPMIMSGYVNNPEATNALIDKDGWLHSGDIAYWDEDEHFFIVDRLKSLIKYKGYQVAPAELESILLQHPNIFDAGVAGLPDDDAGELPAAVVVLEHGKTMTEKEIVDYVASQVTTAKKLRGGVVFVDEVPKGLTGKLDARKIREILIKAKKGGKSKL
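Purified P. pyralis luciferase, 10 nM final, with Km-level 10 uM D-luciferin and 10 uM ATP in 50 mM Tris acetate pH 7.5, 10 mM Mg acetate, 0.01% Tween-20, 0.05% BSA; 6-point qHTS titration about 60 µM downward; luminescence read.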
ELG1 genotoxic: qHTS screen for small molecules that induce genotoxicity in human embryonic kidney (HEK293T) cells expressing luciferase-tagged ELG1 | HEK293T ELG1-luciferase reporter, luminescence, 16 h | Potency, µM (highest dose often 46 µM), actives largely listed as activators | 330,000 compounds, 1.3% hits; note: nearly all actives have a fitted effect of over 60% in size
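Reporter readout depends on ELG1 protein level, which increases with genetic stress. After 16 hr compound exposure at 37 °C, luciferase activity was quantified using ONE-Glo.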
A number is an active result; 0 = inactive; ? = inconclusive; - = not tested or not shown; ! = a repeat was not active; [ ] = remark or other dose. Calls come from the whole dose curve; as a rule, active = well fitted curve in the direction sought with a large enough effect; inconclusive = small, poorly fitted or top-dose-only effect, or another doubt; inactive = no such curve, though single readings can be large; an effect the other way counts as inactive or inconclusive.

SMILES	ELG1 DNA repair	Rab9 promoter act	NPC1 promoter act	SMN2 splice up	FLuc counter	ELG1 genotoxic
O=C(c1cccc(Br)c1)c1cn(-c2ccccc2)nc1C(=O)c1ccccc1	?	0	0	0	0	0
NC(=O)c1ccsc1NC(=O)c1nc(-c2ccccc2)n(-c2ccccc2)n1	18µM	0	0	0	0	0
O=C(NCCc1c[nH]c2ccccc12)C(=O)NCC1OCCN1S(=O)(=O)c1ccc(Cl)cc1 (centres undefined)	13µM	0	0	0	0	0
O=C(C[n+]1cc(-c2ccccc2)n2c1CCCCC2)c1ccc(Cl)cc1	0	0	0	0	0	0
COc1ccccc1N1CCN(c2nc3ccccc3n3cnnc23)CC1	-	-	-	0	0	-
COc1cc(-c2nnc3sc(C4CCCCC4)nn23)cc(OC)c1OC	?	0	0	0	0	0
Cc1cc(C)n2nc(C(=O)OC(C)C(=O)c3ccccc3)nc2n1 (centres undefined)	0	0	0	-	0	0
Cc1ccccc1C(=O)Nc1ccc2c(c1)CCCN2C(=O)c1cccs1	?	0	0	-	0	0
Nc1cc(-c2ccccc2)ccc1O	8.2µM!	0	0	0	24µM	0
CC(=O)c1cc2c(cc1NC(=O)c1c(C)nn(-c3ccc(C)cc3)c1-n1cccc1)OCO2	-	-	-	-	0	-
COc1ccccc1OCCNC(=O)c1ccc(C)c(S(=O)(=O)N2CCOCC2)c1	?	0	0	-	0	0
CN(CC(=O)Nc1ccc(Cl)c(C(F)(F)F)c1)C(=O)CCNC(=O)c1ccco1	0	0	0	-	0	0
Cc1cc(C)c(S(=O)(=O)Nc2cc(SCC(=O)O)c(O)c3ccccc23)cc1C	0	0	0	0	?	0
O=C(NCc1cccnc1)C1CCN(c2ccc(S(=O)(=O)N3CCOCC3)cc2Cl)CC1	16µM	0	0	-	0	0
COc1ccccc1N(/N=C1\Sc2ccccc2C1=O)C(C)=O	?	4.47µM	0	-	12µM	0.92µM
COc1cc(/C=C2\SC(=Nc3ccc(F)cc3)N(c3ccc(F)cc3)C2=O)ccc1OCC(=O)O	0	0	0	0	?	0
COC(=O)c1cn(-c2ccccc2)nc1-c1ccc(OC)c(OC)c1	?	0	0	-	21.3µM	0
COc1ccc(/C=N/NC(=O)c2cccc(Br)c2)cc1COc1ccccn1	?	0	0	-	0	0
COc1ccc(NC(=O)Nc2ccccn2)cc1OC	?	0	0	-	19µM	?
Cc1occc1-c1nnc(SCc2cc(=O)n3cc(Br)ccc3n2)n1C	0	0	0	0	0	0
COCc1nnc(NC(=O)c2cc3ccccc3o2)s1	?	?	?	-	19µM	?
COc1cc(NC(=O)Nc2cccc(Cl)c2)c(C(=O)O)cc1OC	?	0	0	-	27µM	0
COC(=O)/C=C/c1cc(O)ccc1O	-	-	-	0	-	-
Cc1c(C(=O)O)cccc1-c1ccc(/C=N/Nc2ccc(Br)cc2)o1	?	?	?	-	12µM	?
S=C(NCCc1ccccc1)Nc1ccc(Cl)cc1	?	0	0	10µM	16.9µM	0
SMILES	ELG1 DNA repair	Rab9 promoter act	NPC1 promoter act	SMN2 splice up	FLuc counter	ELG1 genotoxic
Cc1cc(NC(=O)CSc2nc3ccccc3cc2C#N)no1	?	?	?	-	?	0
CCOC(=O)N1CCN(C(=O)COc2cccc3c2CCN(Cc2ccc(F)cc2)C3=O)CC1	21µM	0	0	0	0	0
CC1CCN(C(=O)Cn2nnc(-c3cccs3)n2)CC1	?	2.24µM	3.55µM	-	?	?
c1ccc2[nH]c(SCC3CCCCO3)nc2c1 (centres undefined)	?	1.41µM	1.78µM	0	19µM	?
N#C/C(=C\c1ccc(F)cc1)c1nc(-c2ccco2)cs1	?	?	?	0	2.69µM	?
N#Cc1ccccc1NC(=O)C(=O)NCCc1csc2nc(-c3cccc(F)c3)nn12	-	-	-	-	0	-
O=C(NCCCN1CCOCC1)c1cc(-c2ccccc2)nc2ccccc12	0	0	0	-	0	0
CCN(c1ccccc1)S(=O)(=O)c1ccc(NC(=O)c2cc(=O)c3cc(C)cc(C)c3o2)cc1	-	-	-	0	0	-
CN(C)c1ccc(CNc2ccc3c(c2)ncn3C(C)(C)C)cc1	0	0	0	-	8.5µM	0
COCc1ccc(C(=O)Nc2cccc(S(=O)(=O)N(C)c3ccccc3)c2)cc1	18.3µM	-	-	-	-	0
CCOc1ccc(CCNC(=O)Cn2nc(CC)n3c(cc4ccccc43)c2=O)cc1	-	-	-	0	0	-
CCOc1ncccc1C(=O)Nc1cc(S(=O)(=O)N(CC)CC)ccc1N1CCOCC1	5.17µM	-	-	-	-	0
O=C(/C=C\Nc1ccc(Cl)cn1)c1ccc(Br)cc1	?	2.5µM	2µM	11µM	?	?
Cc1ccc2cccc(NC(=O)c3ccc(-c4cccc(Cl)c4)o3)c2n1	-	-	-	0	0	-
CN(C)/C=C1\Oc2ccc3ccccc3c2C1=O	?	?	3.2µM	18µM	17µM	0
CC(C)CNC(=O)c1cccc(NC(=O)CSc2ccc(Cl)cc2)c1	0	0	0	0	?	0
O=C(COC(=O)C12CC3CC(CC(Br)(C3)C1)C2)Nc1cccc(S(=O)(=O)N2CCOCC2)c1	16µM	-	-	-	-	0
CC(NC(=O)CCCc1c[nH]c2ccccc12)c1ccc(F)cc1 (centres undefined)	0	0	0	-	0	0

From PubChem BioAssay
